NadD inh – inhibitors of S. aureus NadD, primary screen, biochemical, colorimetric, uHTS. inhibition, % at 20 µM. Nicotinate-nucleotide adenylyltransferase NadD (Staphylococcus aureus N315). 0.78% of 360,000 active. purified NadD enzyme, colorimetric absorbance read-out; in the data active means inhibition above about 26%
MsrA act – bovine MsrA enzyme activators, primary screen, biochemical, absorbance, HTS; Methionine sulfoxide reductase A (Bos taurus); purified bovine MsrA, absorbance read-out; activation, % at 10.6 µM; 0.3% of 360,000 active; in the data active means activation above about 7.5%
rCAG binder – binders of r(CAG) RNA repeats, primary screen, biochemical, fluorescence; r(CAG) RNA repeat, TO-PRO-1 dye displacement fluorescence; inhibition, % at 3 µM; 1.3% of 370,000 active; AID 651821, 2012;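 active means inhibition above the plate cutoff, the mean of all test compounds on that plate plus 3 SD, cut at about 35% in these data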;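 further: higher means more dye released from RNA so lower well fluorescence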
MsrA inhibitor – bovine MsrA enzyme inhibitors, primary screen, biochemical, absorbance, HTS. Methionine sulfoxide reductase A (Bos taurus). purified bovine MsrA, absorbance read-out. inhibition, % at 15.5 µM. 0.75% of 360,000 active. AID 651718, 2012
MsrA inh confirm – bovine MsrA inhibitors, retest, confirmation, biochemical, absorbance, HTS. shares compounds with MsrA inhibitor. purified bovine MsrA, absorbance read-out. inhibition, % at 15.5 µM. 41% of 2,300 active. AID 651822, 2012;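 further: coupled to thioredoxin reductase with NADPH and selenocystamine and DMSO as substrate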
Each line names hits and unclear results; the compound was inactive in the other large screens (follow-up assays come after a bar, where shown). Shown are actives, neighbours in structure and some others; about 2.7% of the full set was active somewhere. Unless noted, no stated cut-off is given here; in the data, active means inhibition above about 4.5%; inactive means the rest.

Cc1c(N=Nc2ccc(O)cc2)c(=O)n(-c2ccccc2)n1C	MsrA inhibitor 5.2 | MsrA inh confirm inactive
CNS(=O)(=O)c1cccc(C(=O)OCC(=O)Nc2ccc(OC)cc2[N+](=O)[O-])c1	MsrA inhibitor 6.0 | MsrA inh confirm inactive
Cc1ccc(Cc2cnc(N3C(=N)SC(C)C3=O)s2)cc1 (stereo unspecified)	none
COc1ccc(C2=CC3=C(Br)C(=O)C(C)(O)C(=O)C3=CO2)cc1 (stereo unspecified)	none (no result: rCAG binder, MsrA inhibitor)
C/C(=N\Nc1ccc(C#N)cc1[N+](=O)[O-])c1ccc(O)cc1	MsrA inhibitor 16.4 | MsrA inh confirm 16.8
CC(=O)C1(C(=O)NC2CCCC2)CC(c2ccccn2)=NO1 (stereo unspecified)	none (no result: NadD inh, MsrA act, MsrA inhibitor)
COc1cccc(N=CC2=C(O)CC(C)(C)CC2=O)c1	MsrA inhibitor 6.2 | MsrA inh confirm inactive
O=C(N/N=C/c1cnc(N2CCOCC2)s1)c1ccccc1	MsrA inhibitor 5.2 | MsrA inh confirm 5.1
NC(=O)N\N=C/C=C/C=C/c1ccc(F)cc1	MsrA inhibitor 5.2 | MsrA inh confirm inactive
COc1cc(C=NNC(=O)c2ccc(NS(=O)(=O)c3cccs3)cc2)cc(Br)c1O	MsrA inhibitor 5.6 | MsrA inh confirm 6.0
CC(C)(C)S(=O)(=O)/C(C#N)=N/Nc1ccc(Cl)cc1	none
CC(C)(CO)Nc1ccc([N+](=O)[O-])cc1[N+](=O)[O-]	MsrA inhibitor 5.3 | MsrA inh confirm inactive
COc1ccc(/C(O)=C(\C#N)c2nc3ccccc3n2C)cc1OC	MsrA inhibitor 6.9 | MsrA inh confirm 6.0
O=[N+]([O-])c1ccc(Sc2nnnn2-c2ccccc2)nc1	MsrA inhibitor 4.8 (no result: NadD inh, MsrA act) | MsrA inh confirm inactive
Fc1cccc(-c2cc3nc4c(c(N5CCOCC5)n3n2)CCCC4)c1	none
COc1ccc(NC(=O)COC(=O)C2CCCCC2)c([N+](=O)[O-])c1	MsrA inhibitor 11.8 | MsrA inh confirm 8.1
O=c1oc2ccc([N+](=O)[O-])cc2c(N2CCOCC2)c1[N+](=O)[O-]	MsrA inhibitor 5.1 (no result: NadD inh, MsrA act) | MsrA inh confirm inactive
Cc1nn(-c2ccccc2)c(N)c1N=Nc1ccc2ccccc2c1	none
O=c1ccn([C@@H]2O[C@H](CNS(=O)(=O)c3csc(-c4ccno4)c3)[C@@H](O)[C@H]2O)c(=O)[nH]1	none
Cn1cnc([N+](=O)[O-])c1S(=O)(=O)Oc1cccc2ccccc12	MsrA inhibitor 14.1 | MsrA inh confirm 7.1
CCN(CC)S(=O)(=O)c1ccc(N/N=C/c2cccnc2)nc1	MsrA inhibitor 5.8 | MsrA inh confirm 4.7
CCCN1C(=O)c2ccccc2NC1c1ccc(Cl)c(Cl)c1 (stereo unspecified)	none
COc1c(C)cccc1C(=O)NCCCNC(=O)c1ccc(C)nc1	none
COc1ccc(C/C(N)=N/n2cnnc2)cc1	none
CCC(Sc1nc(-c2ccccc2)c(-c2ccccc2)[nH]1)C(=O)O (stereo unspecified)	none
COc1ccc(-c2nc3c(Cl)cc(C(F)(F)F)cn3c2Cc2cccc(F)c2)cc1OC	none
COc1cc(/C=N/NC(=O)C(Cc2c[nH]c3ccccc23)NC(=O)OCC(C)C)cc([N+](=O)[O-])c1OCc1ccccc1 (stereo unspecified)	none
O=C(Nc1cccc(Cl)c1)c1cccnn1	none
CCc1cc(=O)oc2cc(C)c(CN3CCCCC3)c(O)c12	none
Cn1c(=O)cc(OCC(=O)N2CCN(c3ccc(F)cc3)CC2)c2ccccc21	none (no result: NadD inh, MsrA act, MsrA inhibitor)
O=C1CS/C(=N/N=C/c2cccs2)N1	MsrA inhibitor 6.4 | MsrA inh confirm inactive
O=c1c(Cl)c(N2CCOCC2)cnn1-c1nc2ccccc2[nH]1	MsrA inhibitor 4.8 | MsrA inh confirm inactive
COc1ccc(/C=N/Nc2cn[nH]c(=O)c2Cl)cc1	MsrA inhibitor 5.4 | MsrA inh confirm 5.9
Cn1cnc([N+](=O)[O-])c1S(=O)(=O)Oc1ccc(Cl)cc1	MsrA inhibitor 23.1 | MsrA inh confirm 13.3
O=C(NCc1ccco1)/C(=C/C=C/c1ccccc1)NC(=O)c1ccco1	MsrA inhibitor 4.9 | MsrA inh confirm inactive
COc1ccc(Nc2cc3n(c(=O)n2)CCc2cc(OC)c(OC)cc2-3)c(C)c1	MsrA inhibitor 4.9 | MsrA inh confirm inactive
COC(=O)[C@]1(CNS(=O)(=O)C2CC2)CC(=O)N(C)[C@@H]1c1ccccc1	none (no result: NadD inh, MsrA act, MsrA inhibitor)
CSc1ccc(/C=C(/NC(=O)c2ccco2)C(=O)NCc2ccco2)cc1	MsrA inhibitor 6.3 | MsrA inh confirm inactive
c1ccc(Sc2ccncc2)cc1	none
CCOC(=O)C1CCN(C(=O)Nc2ccc3c(c2)nc(C)n3C)CC1	none
O=C(NCc1ccco1)/C(=C\C=C\c1ccccc1)NC(=O)c1ccccc1Br	MsrA inhibitor 5.0 | MsrA inh confirm inactive
CCN(CC(=O)NCc1ccc(Cl)cc1)C(=O)/C=C/c1cccs1	none
COc1ccc(/C=C2\Oc3cc(OCC(=O)N4CCC[C@H]4C(=O)O)ccc3C2=O)c(OC)c1OC	MsrA inhibitor 5.1 | MsrA inh confirm 5.5
CN(CCc1ccccc1)C(=O)c1ccc2c(c1)ncn2C1CCCCC1	none (no result: NadD inh, MsrA act, MsrA inhibitor)
CCc1cc2c(=O)n(CC(C)C)cnc2s1	none
CCn1c(SCC(=O)Nc2ccc3c(c2)OCCO3)nnc1-c1cccnc1	none
O=C(NC1CCCC1)c1ccc2nc(-c3ccco3)c(-c3ccco3)nc2c1	none (no result: rCAG binder, MsrA inhibitor)
COc1ccc(/C(C)=N/Nc2cccc(C(=O)O)c2)cc1OC	none
O=C(CN1C(=O)S/C(=C\c2ccccc2)C1=O)NCCCn1ccnc1	none
Cc1ccc(C(C)C)cc1OCCCCN1CCCC1	none
Cc1cc[n+](-c2[nH]c(=O)sc2/C=N/N=C(\[O-])c2ccccc2)cc1	MsrA inhibitor 5.0 | MsrA inh confirm inactive
Cc1ccc(/C=N/NC(=O)c2ccc3nc[nH]c3c2)s1	MsrA inhibitor 7.3 | MsrA inh confirm 5.7
O=C(O)c1ccc(/C=C2\SC(=S)N(NC(=O)c3ccccc3[N+](=O)[O-])C2=O)cc1	MsrA inhibitor 4.8 | MsrA inh confirm inactive
COCCn1c(=S)[nH]c2sc3c(c2c1=O)CCCC3	MsrA inhibitor 5.5 | MsrA inh confirm inactive
CCOc1cc(C(=O)OCc2cc(=O)n3c(C)csc3n2)ccc1OC	none
COCCn1c(=NC(=O)c2ccc3c(c2)OCCO3)sc2cc(S(N)(=O)=O)ccc21	MsrA inhibitor 6.2 | MsrA inh confirm inactive
COc1ccccc1N1C(=O)[C@@H]2[C@H](C1=O)[C@H](C(=O)c1ccc(OC(C)=O)cc1)N1N=CC=C[C@@H]21	none (no result: NadD inh, MsrA act)
CCc1cc(=O)[nH]c(SCCC(F)=C(F)F)n1	none
CCc1nc(Nc2ccncc2)c2oc3ccccc3c2n1	MsrA inhibitor 4.7 | MsrA inh confirm inactive
C=CCNC(=O)N1CCN(Cc2nc3ccccc3c(=O)[nH]2)CC1	none (no result: NadD inh, MsrA act, MsrA inhibitor)
c1ccc2[nH]c(N3CCOCC3)nc2c1	none
COc1cc(-c2c(C#N)c(N)nc3[nH]c(=S)[nH]c(=O)c23)ccc1O	MsrA inhibitor 5.0 | MsrA inh confirm inactive

Assay outcomes from PubChem BioAssay.
